# Measurements from PubChem BioAssay AID1159580 (chemical genetic matrix, 2015).
# Out of some 5,500 compounds screened, about 2,000 (36%) were called active. Another 18% or so got no clear call; they are omitted. This is one part of the list. A number with no mark means an inactive call. Rule as the data show it: active = normalized growth mostly below about 0.91 (no sharp cut-off); inconclusive = no clear call, values can overlap the other calls; inactive = mostly above about 0.92.
# Test: chemical genetic growth profiling, strain panel (AID 1159580);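 also: tested at 20 µM; growth read once vehicle control cultures reached saturation at 30 °C; 1 = growth at the plate median or of vehicle wells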
# Conditions: S. cerevisiae deletion strains, growth OD
structure (smiles),measurement,setting,value
Cc1onc2c(=O)n(-c3ccccc3)nc(-c3ccccc3)c12,normalized growth,"locus YAL013W, strain DEP1, stronger effect = lower value",0.98
same,normalized growth,"locus YBR229C, strain ROT2, stronger effect = lower value",0.983
same,normalized growth,"locus YCL061C, strain MRC1, stronger effect = lower value",0.98
same,normalized growth,"locus YDL101C, strain DUN1, stronger effect = lower value",0.954
same,normalized growth,"locus YDL134C, strain PPH21, stronger effect = lower value",0.981
same,normalized growth,"locus YDR150W, strain NUM1, stronger effect = lower value",0.934
same,normalized growth,"locus YEL061C, strain CIN8, stronger effect = lower value",0.968
same,normalized growth,"locus YGR078C, strain PAC10, stronger effect = lower value",0.947
same,normalized growth,"locus YHR030C, strain SLT2, stronger effect = lower value",0.517 (active)
same,normalized growth,"locus YHR087W, strain rtc3, stronger effect = lower value",0.978
same,normalized growth,"locus YJR043C, strain POL32, stronger effect = lower value",1.01
same,normalized growth,"locus YJR075W, strain HOC1, stronger effect = lower value",0.622 (active)
same,normalized growth,"locus YLR039C, strain RIC1, stronger effect = lower value",0.57 (active)
same,normalized growth,"locus YLR058C, strain SHM2 (second series), stronger effect = lower value",0.984
same,normalized growth,"locus YLR085C, strain ARP6, stronger effect = lower value",0.769 (active)
same,normalized growth,"locus YLR262C, strain YPT6, stronger effect = lower value",0.574 (active)
same,normalized growth,"locus YML094W, strain GIM5, stronger effect = lower value",0.978
same,normalized growth,"locus YMR219W, strain ESC1, stronger effect = lower value",0.955
same,normalized growth,"locus YMR263W, strain SAP30, stronger effect = lower value",0.974
same,normalized growth,"locus YMR307W, strain GAS1, stronger effect = lower value",0.568 (active)
same,normalized growth,"locus YNL153C, strain GIM3, stronger effect = lower value",1
same,normalized growth,"locus YNL298W, strain CLA4 (second series), stronger effect = lower value",0.911
same,normalized growth,"locus YNL322C, strain KRE1, stronger effect = lower value",0.929 (active)
same,normalized growth,"locus YNR030W, strain Alg12, stronger effect = lower value",0.945
same,normalized growth,"locus YPL055C, strain LGE1, stronger effect = lower value",1.02
same,normalized growth,"locus YPL241C, strain CIN2, stronger effect = lower value",0.959
same,normalized growth,"locus YPR135W, strain CTF4, stronger effect = lower value",0.68
